Source: PubChem BioAssay (several laboratories)
CF NFkB inh = cystic fibrosis NF-kB activation inhibition; KKLEB NF-kB-GFP reporter, PAF-induced, GFP fluorescence overnight; 360,000 compounds, 0.86% hits; inhibition, % at 5 µM; AID 588850;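 active = at least 50% inhibition at 5 µM, scaled per plate between neutral and stimulator controls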;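 also: PAF is a Pseudomonas aeruginosa culture filtrate used as stimulus; plate controls were PAF-stimulated DMSO wells for no effect and unstimulated DMSO wells for full effect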
Shn3 inh set2 = inhibitors of Schnurri-3 3'UTR reporter in osteoblasts; Clone20 osteoblast Shn3 3'UTR firefly luciferase, 24 h; 360,000 compounds, 0.52% hits; inhibition, % at 12.5 µM;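 active = mean inhibition of at least 75% with every replicate also reaching 75%; inconclusive = mean inhibition at least 75% but some replicate below; inactive = mean inhibition below 75%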;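 also: 0% = median of neutral control wells and 100% = pilot-screen positive control compound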
MITF TRPM1 inh = MITF TRPM1 promoter inhibition in SK-MEL-5 cells; 330,000 compounds, 0.83% hits; AID 488899; inhibition, % at 12.5 µM; SK-MEL-5 TRPM1 promoter luciferase, 24 h;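 active = mean inhibition across replicates of 60% or more, whatever share of single replicates reaches that level; inconclusive = some that reach 60%, reason not given; inactive = mean inhibition across replicates below 60%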
Peg3 prom inh = inhibitors of Peg3 promoter. HeLa PEG-Prom luciferase reporter, luminescence, overnight. inhibition, % at 20 µM. 360,000 compounds, 1.7% hits;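 active = inhibition of at least 50% at 20 µM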
HIF-2a block = inhibitors of HIF-2a; inhibition, % at 18.8 µM; AID 624352; 360,000 compounds, 0.72% hits; 786-0 RCC cells HIF-2a reporter, luciferase luminescence, overnight;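 active = inhibition of the luminescence signal of 40% or more relative to plate controls, in a single-dose primary screen at 18.75 µM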
KKLEB cytotox = CF airway cell cytotoxicity counter-screen | KKLEB CF airway cells viability, ATPlite luminescence, overnight; stronger effect = lower value; cells stimulated with P. aeruginosa culture filtrate | activity change (cytotoxicity), % at 5 µM | 360,000 compounds, 0.36% hits;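 active = corrected activity change at or below -50% at 5 µM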
Numbers without * were called inactive; ! = not confirmed by another sample. Sampled rows, rich in hits. Any-hit rate of the full collection: about 2.7%.

What do the screens show for `CCc1nc(Nc2ccc3c(c2)OCCO3)c2oc3ccccc3c2n1`?
CF NFkB inh: -18; Shn3 inh set2: -2; MITF TRPM1 inh: -9; Peg3 prom inh: 69*; HIF-2a block: -80; KKLEB cytotox: -8

Results for Cn1c(NCCN2CCCC2)nc2cc(-c3cccc(C(F)(F)F)c3)sc2c1=O ?
CF NFkB inh: 0; Shn3 inh set2: -5; Peg3 prom inh: 58*; HIF-2a block: -76; KKLEB cytotox: 2

What do the screens show for `CCOC(=O)Nc1ccc2c(c1)C(=NNC(N)=S)c1ccccc1-2`?
CF NFkB inh: -104; Shn3 inh set2: 2; MITF TRPM1 inh: -1; Peg3 prom inh: 71*; HIF-2a block: -65; KKLEB cytotox: 16

What do the screens show for `O=C(Oc1c(CN2CCOCC2)cc(Cl)c2cccnc12)c1ccccc1`?
CF NFkB inh: 6; Shn3 inh set2: 69; MITF TRPM1 inh: 64*; Peg3 prom inh: 42; HIF-2a block: 17; KKLEB cytotox: 2

Results for Cc1ccccc1Cn1cc(NC(=O)c2cc(-c3cccs3)on2)cn1 ?
CF NFkB inh: 46; Shn3 inh set2: -16; MITF TRPM1 inh: 1; Peg3 prom inh: 12; HIF-2a block: -26; KKLEB cytotox: -54*

How did CCc1nnc(NC(=O)c2cccc(C(=O)Nc3nnc(CC)s3)n2)s1 do in these assays?
CF NFkB inh: 4; Shn3 inh set2: 88*; MITF TRPM1 inh: 56; Peg3 prom inh: 36; HIF-2a block: -4; KKLEB cytotox: 33

What do the screens show for `Cc1cc2nc(C3CCCCC3)c(Cc3ccccc3)n2c(C)c1Br`?
CF NFkB inh: 23; Shn3 inh set2: 7; Peg3 prom inh: -2; HIF-2a block: -15; KKLEB cytotox: -4

How did O=C(Nc1cccc(C(F)(F)F)c1)c1cccc2c(-c3cccnc3)coc12 do in these assays?
CF NFkB inh: -3; Shn3 inh set2: 12; Peg3 prom inh: 6; HIF-2a block: -6; KKLEB cytotox: -13

Results for COc1cc(Cn2c3ccc(NC(=O)CC(C)C(F)(F)F)cc3c(=O)n2C)ccc1F (stereo unspecified) ?
CF NFkB inh: -2; Shn3 inh set2: 11; Peg3 prom inh: 10; HIF-2a block: 2; KKLEB cytotox: 2

Results for Cc1cc(C)nc(/N=C(\N)Nc2ccc(-c3ccccc3)cc2)n1 ?
CF NFkB inh: 2; Shn3 inh set2: 92*; MITF TRPM1 inh: -3; Peg3 prom inh: 45; HIF-2a block: -44; KKLEB cytotox: -4

How did COc1ccccc1N1C(=O)N(C(C)=O)C2C1Nc1ccccc1N2C (stereo unspecified) do in these assays?
CF NFkB inh: 7; Shn3 inh set2: -50; MITF TRPM1 inh: 69*; Peg3 prom inh: 2; HIF-2a block: 2; KKLEB cytotox: -7

How did COc1ccc2[nH]c3c4c(ccc3c2c1)C(=O)C=CC4=O do in these assays?
CF NFkB inh: 64*; Shn3 inh set2: 96*; MITF TRPM1 inh: 79*; Peg3 prom inh: 117*; HIF-2a block: 80*; KKLEB cytotox: -19

How did Cn1c(NCCOc2ccccc2Cl)nc2cc(-c3ccc(F)cc3)sc2c1=O do in these assays?
CF NFkB inh: -2; Shn3 inh set2: 15; Peg3 prom inh: 8; HIF-2a block: -32; KKLEB cytotox: -9

What do the screens show for `C/C(=N\Nc1ccc2nncn2n1)c1ccco1`?
CF NFkB inh: 0; Shn3 inh set2: 13; MITF TRPM1 inh: 5; Peg3 prom inh: -11; HIF-2a block: 5; KKLEB cytotox: 4

How did Oc1c(CN2CCc3ccccc3C2)cc(Cl)c2cccnc12 do in these assays?
CF NFkB inh: 24; Shn3 inh set2: 87*; MITF TRPM1 inh: 75*; Peg3 prom inh: 50*; HIF-2a block: -5; KKLEB cytotox: -6

What do the screens show for `O=C(O)CCS(=O)(=O)c1nc(-c2cccs2)cc(C(F)(F)F)n1`?
CF NFkB inh: 16; Shn3 inh set2: -18; MITF TRPM1 inh: 3; Peg3 prom inh: 12; HIF-2a block: 5; KKLEB cytotox: -1

How did C=CC(=O)N1C/C(=C/c2ccc(F)cc2)C(=O)/C(=C\c2ccc(F)cc2)C1 do in these assays?
CF NFkB inh: 91*; Shn3 inh set2: 91*; MITF TRPM1 inh: 96*; Peg3 prom inh: 107*; HIF-2a block: 82*; KKLEB cytotox: -69*

Results for CCn1c2ccccc2c2cc(/C=N/n3cnnc3)ccc21 ?
CF NFkB inh: -13; Shn3 inh set2: 28; MITF TRPM1 inh: -5; Peg3 prom inh: 38; HIF-2a block: 23; KKLEB cytotox: -26

Results for O=C(NCc1cccnc1)c1cc(C2CCCCN2S(=O)(=O)Cc2ccccc2)on1 (stereo unspecified) ?
CF NFkB inh: 23; Shn3 inh set2: 1; Peg3 prom inh: 16; HIF-2a block: 10; KKLEB cytotox: -9

Results for CCOc1ccccc1NC(=O)C(CC)Sc1nc2ccncc2[nH]1 (stereo unspecified) ?
CF NFkB inh: -12; Shn3 inh set2: 15; MITF TRPM1 inh: 13; Peg3 prom inh: 16; HIF-2a block: 10; KKLEB cytotox: 6

How did CNc1cncc(-c2cccc(C(=O)NCCN(C)C)c2)n1 do in these assays?
CF NFkB inh: 8; Shn3 inh set2: -6; Peg3 prom inh: 6; HIF-2a block: 13; KKLEB cytotox: -1

Results for Cc1cc(C)cc(OCC(=O)Nc2cccc(-c3nnc(-c4ccco4)o3)c2)c1 ?
CF NFkB inh: -44; Shn3 inh set2: 0; MITF TRPM1 inh: -14; Peg3 prom inh: 58*; HIF-2a block: -102; KKLEB cytotox: -10

What do the screens show for `COc1ccccc1CNC(=O)Nc1nc(C(N)CCc2ccccc2)cs1` (stereo unspecified)?
CF NFkB inh: -3; Shn3 inh set2: 19; Peg3 prom inh: 97*; HIF-2a block: 7; KKLEB cytotox: 6

Results for CS(=O)(=O)Nc1cccc(NC(=O)c2cccc3c(-c4ccc(F)c(F)c4)coc23)c1 ?
CF NFkB inh: -12; Shn3 inh set2: -12; Peg3 prom inh: 14; HIF-2a block: -67; KKLEB cytotox: 9

What do the screens show for `COc1ccc(C(=O)Cn2c(NCCCO)nc3ccccc32)cc1`?
CF NFkB inh: -14; Shn3 inh set2: 8; Peg3 prom inh: -2; HIF-2a block: 1; KKLEB cytotox: -16

Results for CCc1nc2c(OCC(=O)C(C)(C)C)cccn2c1N(C)C(=O)C(C)C ?
CF NFkB inh: -21; Shn3 inh set2: 21; Peg3 prom inh: -3; HIF-2a block: 15; KKLEB cytotox: 5

How did CCOC(=O)c1c(Nc2ccc(Cl)cc2)sc(/C=C2\C=Nc3ccccc32)c1O do in these assays?
CF NFkB inh: 26; Shn3 inh set2: 10; MITF TRPM1 inh: 4; Peg3 prom inh: 27; HIF-2a block: 3; KKLEB cytotox: -51*!
